Measurements from PubChem BioAssay AID1159580 (chemical genetic matrix, 2015).
In all, about 5,500 compounds went through this assay and about 2,000 (36%) were called active. Not shown: some 18% with an inconclusive outcome. Rule as the data show it: active = normalized growth mostly below about 0.91 (no sharp cut-off); inconclusive = no clear call, values can overlap the other calls; inactive = mostly above about 0.92. The list shows a part of the results.

Test: chemical genetic growth profiling, strain panel (AID 1159580);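 also: tested at 20 µM; growth read once vehicle control cultures reached saturation at 30 °C; 1 = growth at the plate median or of vehicle wells; lower values mean less growth of the strain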
Conditions: growth OD

Measured: normalized growth

COc1cc(O)c2c(=O)cc(-c3ccc(OC)c(-c4c(O)cc(O)c5c(=O)cc(-c6ccc(O)cc6)oc45)c3)oc2c1
inactive: S. cerevisiae deletion strains, locus YJL168C, strain set2, active compounds read low 0.992 | S. cerevisiae deletion strains, locus YJL187C, strain SWE1 (second series), active compounds read low 0.891 | S. cerevisiae deletion strains, locus YJL187C, strain SWE1, active compounds read low 0.997 | S. cerevisiae deletion strains, locus YJR043C, strain POL32, active compounds read low 0.935 | S. cerevisiae deletion strains, locus YJR075W, strain HOC1, active compounds read low 0.973 | S. cerevisiae deletion strains, locus YKL009W, strain mrt4, active compounds read low 1.02 | S. cerevisiae deletion strains, locus YKL068W, active compounds read low 0.98 | S. cerevisiae deletion strains, locus YKL085W, strain MDH1 (second series), active compounds read low 1 | S. cerevisiae deletion strains, locus YKL085W, strain MDH1, active compounds read low 1 | S. cerevisiae deletion strains, locus YKL160W, strain elf1, active compounds read low 0.991 | S. cerevisiae deletion strains, locus YKR001C, strain vps1, active compounds read low 0.962 | S. cerevisiae deletion strains, locus YKR026C, strain gcn3, active compounds read low 1.01 | S. cerevisiae deletion strains, locus YKR091W, strain srl3, active compounds read low 1.01 | S. cerevisiae deletion strains, locus YLL001W, strain dnm1, active compounds read low 1.02 | S. cerevisiae deletion strains, locus YLL026W, active compounds read low 1.01 | S. cerevisiae deletion strains, locus YLL041C, strain sdh2, active compounds read low 1.02 | S. cerevisiae deletion strains, locus YLR027C, strain aat2, active compounds read low 1.01 | S. cerevisiae deletion strains, locus YLR039C, strain RIC1, active compounds read low 0.95 | S. cerevisiae deletion strains, locus YLR058C, strain SHM2, active compounds read low 0.913 | S. cerevisiae deletion strains, locus YLR102C, strain apc9, active compounds read low 0.99 | S. cerevisiae deletion strains, locus YLR221C, strain rsa3, active compounds read low 1 | S. cerevisiae deletion strains, locus YLR258W, strain gsy2, active compounds read low 1.01 | S. cerevisiae deletion strains, locus YLR262C, strain YPT6 (second series), active compounds read low 1.04 | S. cerevisiae deletion strains, locus YLR262C, strain YPT6, active compounds read low 1.04 | S. cerevisiae deletion strains, locus YLR268W, strain sec22, active compounds read low 0.963 | S. cerevisiae deletion strains, locus YLR320W, strain mms22, active compounds read low 0.996 | S. cerevisiae deletion strains, locus YLR330W, strain CHS5, active compounds read low 0.975 | S. cerevisiae deletion strains, locus YLR342W, strain FKS1 (second series), active compounds read low 0.981 | S. cerevisiae deletion strains, locus YLR342W, strain FKS1, active compounds read low 0.996 | S. cerevisiae deletion strains, locus YLR357W, strain rsc2, active compounds read low 0.985 | S. cerevisiae deletion strains, locus YLR370C, strain arc18, active compounds read low 1.01 | S. cerevisiae deletion strains, locus YLR371W, strain rom2, active compounds read low 0.996 | S. cerevisiae deletion strains, locus YLR384C, strain iki3, active compounds read low 1.04 | S. cerevisiae deletion strains, locus YLR418C, strain cdc73, active compounds read low 0.975 | S. cerevisiae deletion strains, locus YML016C, strain PPZ1, active compounds read low 0.957 | S. cerevisiae deletion strains, locus YML032C, strain rad52, active compounds read low 0.998 | S. cerevisiae deletion strains, locus YML120C, strain ndi1, active compounds read low 1.03 | S. cerevisiae deletion strains, locus YML124C, strain tub3, active compounds read low 1 | S. cerevisiae deletion strains, locus YMR058W, strain fet3, active compounds read low 0.969 | S. cerevisiae deletion strains, locus YMR078C, strain ctf18, active compounds read low 0.997 | S. cerevisiae deletion strains, locus YMR125W, strain sto1, active compounds read low 1.01 | S. cerevisiae deletion strains, locus YMR129W, active compounds read low 1.02 | S. cerevisiae deletion strains, locus YMR205C, strain PFK2, active compounds read low 1.01 | S. cerevisiae deletion strains, locus YMR223W, strain ubp8, active compounds read low 0.971 | S. cerevisiae deletion strains, locus YMR231W, strain pep5, active compounds read low 1.01 | S. cerevisiae deletion strains, locus YMR307W, strain GAS1, active compounds read low 1.17 | S. cerevisiae deletion strains, locus YNL067W, strain RPL9B, active compounds read low 0.951 | S. cerevisiae deletion strains, locus YNL071W, strain lat1, active compounds read low 1.02 | S. cerevisiae deletion strains, locus YNL153C, strain GIM3, active compounds read low 0.912 | S. cerevisiae deletion strains, locus YNL209W, strain ssb2, active compounds read low 0.994 | S. cerevisiae deletion strains, locus YNL233W, strain BNI4, active compounds read low 0.973 | S. cerevisiae deletion strains, locus YNL248C, strain rpa49, active compounds read low 1.02 | S. cerevisiae deletion strains, locus YNL250W, strain rad50, active compounds read low 0.97 | S. cerevisiae deletion strains, locus YNL271C, strain bni1, active compounds read low 0.986 | S. cerevisiae deletion strains, locus YNL298W, strain CLA4, active compounds read low 0.975 | S. cerevisiae deletion strains, locus YNL307C, strain MCK1, active compounds read low 0.965 | S. cerevisiae deletion strains, locus YNL322C, strain KRE1 (second series), active compounds read low 1.03 | S. cerevisiae deletion strains, locus YNR049C, strain mso1, active compounds read low 1.02 | S. cerevisiae deletion strains, locus YNR052C, strain pop2, active compounds read low 0.993 | S. cerevisiae deletion strains, locus YOL012C, strain htz1 0.606 | S. cerevisiae deletion strains, locus YOL147C, strain pex11, active compounds read low 0.99 | S. cerevisiae deletion strains, locus YOR001W, strain rrp6, active compounds read low 0.987 | S. cerevisiae deletion strains, locus YOR061W, strain CKA2, active compounds read low 0.917 | S. cerevisiae deletion strains, locus YOR069W, strain VPS5, active compounds read low 0.98 | S. cerevisiae deletion strains, locus YOR070C, strain gyp1, active compounds read low 1.02 | S. cerevisiae deletion strains, locus YOR080W, strain dia2, active compounds read low 1 | S. cerevisiae deletion strains, locus YOR083W, strain WHI5, active compounds read low 0.996 | S. cerevisiae deletion strains, locus YOR106W, strain vam3, active compounds read low 0.983 | S. cerevisiae deletion strains, locus YOR136W, strain idh2, active compounds read low 0.993 | S. cerevisiae deletion strains, locus YOR144C, strain elg1, active compounds read low 1.01 | S. cerevisiae deletion strains, locus YOR184W, strain ser1, active compounds read low 0.958 | S. cerevisiae deletion strains, locus YOR265W, strain rbl2, active compounds read low 0.999 | S. cerevisiae deletion strains, locus YOR270C, strain vph1, active compounds read low 1.02 | S. cerevisiae deletion strains, locus YOR290C, strain snf2, active compounds read low 0.982 | S. cerevisiae deletion strains, locus YOR316C, strain cot1, active compounds read low 0.989 | S. cerevisiae deletion strains, locus YPL051W, strain arl3, active compounds read low 0.968 | S. cerevisiae deletion strains, locus YPL078C, strain atp4, active compounds read low 1.03 | S. cerevisiae deletion strains, locus YPL106C, strain sse1, active compounds read low 1 | S. cerevisiae deletion strains, locus YPL240C, strain hsp82, active compounds read low 1.01 | S. cerevisiae deletion strains, locus YPR119W, strain clb2, active compounds read low 1.01 | S. cerevisiae deletion strains, locus YPR141C, strain kar3, active compounds read low 0.98 | S. cerevisiae deletion strains, locus YPR163C, strain tif3, active compounds read low 0.997 | S. cerevisiae deletion strains, locus YPR167C, strain met16, active compounds read low 0.99 | S. cerevisiae deletion strains, strain wtn01, active compounds read low 0.969 | S. cerevisiae strains, strain wild type, active compounds read low 0.904
